# Source: PubChem
# Rows were chosen to be rich in hits. Some 10% of all compounds tested hit in one or more screens of this group.
# HEK293 tox: kills HEK 293 cells. HEK 293 viability, ATP luminescence (CellTiter-Glo), 48-72 h. Potency, µM (doses to about 115 µM), inactives show top-dose activity change, negative = cytotoxicity, most hits filed as inhibitors. hit rate 6.6% among 94,000. AID 1345083; further: nearly all actives have a fitted effect of over 60% in size
#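 HEK 293 cells seeded at 250 cells/well were exposed to compound for 48 or 72 hr at 37 degree Celsius. Viability taken as ATP content by CellTiter-Glo luminescence.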
# Luciferase inh: blocks purified firefly luciferase enzyme activity. Potency, µM (top dose mostly 115 µM), most hits filed as inhibitors. hit rate 2.5% among 76,000. P08659. purified P. pyralis luciferase, luminescence, biochemical; further: nearly all actives have a fitted effect of over 65% in size
# Target sequence (P08659 whole entry, looked up): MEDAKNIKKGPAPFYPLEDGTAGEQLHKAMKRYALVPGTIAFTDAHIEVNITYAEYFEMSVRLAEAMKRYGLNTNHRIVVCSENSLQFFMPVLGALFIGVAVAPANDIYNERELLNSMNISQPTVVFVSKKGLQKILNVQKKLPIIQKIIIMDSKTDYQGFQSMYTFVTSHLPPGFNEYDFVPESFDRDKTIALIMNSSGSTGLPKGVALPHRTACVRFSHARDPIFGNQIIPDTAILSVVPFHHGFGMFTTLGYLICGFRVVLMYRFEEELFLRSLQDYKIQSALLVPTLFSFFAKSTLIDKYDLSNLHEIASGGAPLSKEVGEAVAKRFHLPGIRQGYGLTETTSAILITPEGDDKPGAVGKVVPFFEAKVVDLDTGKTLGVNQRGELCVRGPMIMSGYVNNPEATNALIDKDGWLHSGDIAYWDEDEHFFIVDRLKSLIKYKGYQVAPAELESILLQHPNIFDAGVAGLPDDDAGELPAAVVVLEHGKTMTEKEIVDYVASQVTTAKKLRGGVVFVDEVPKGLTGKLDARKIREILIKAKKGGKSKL
#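 Purified P. pyralis luciferase (10nM final) in 50mM Tris acetate pH 7.5, 10mM Mg acetate, 0.01% Tween-20, 0.05% BSA with 10uM D-luciferin and 10uM ATP. Compounds titrated qHTS. Luminescence imaged on CCD.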
# NIH3T3 tox: kills NIH 3T3 cells. NIH 3T3 viability, CellTiter-Glo ATP luminescence, 48-72 h. Potency, µM (series often up to 96.7 µM), for inactives: at the top dose activity change, negative = cytotoxicity, actives largely listed as inhibitors. hit rate 4.3% among 94,000. AID 1345082; further: nearly all actives have a fitted effect of over 55% in size
#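 Mouse fibroblast NIH 3T3 cells, 400 per well, received compound via pintool and were incubated for 48 or 72 hr prior to CellTiter-Glo ATP luminescence measurement.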
# GPT2 inh: inhibitors of human GPT2 alanine aminotransferase. Recombinant GPT2, coupled pyruvate oxidase/HRP Amplex Red fluorescence. Q8TD30. Potency, µM (highest dose often 57.7 µM), for inactives: at the highest dose activity change, negative = inhibition, most hits filed as inhibitors. hit rate 0.25% among 100,000; further: nearly all actives have a fitted effect of over 60% in size
#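 GPT2 10ng/uL, a-KG 250uM, L-Ala 2mM, HEPES pH7.5 + 0.0001% Tween; 30 min RT. Then Amplex mix (PO/HRP/ThPP), 30 min RT dark, fluorescence. AOA 50uM used as positive control.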
# NPR1 antag: human Npr1 receptor antagonism. P16066. hit rate 1.6% among 76,000. Potency, µM (top dose mostly 46.3 µM), inactives show top-dose activity change, negative = inhibition, hits mostly inhibitors. HEK293 hNpr1 GloSensor cGMP, ANP-stimulated luminescence; calls by dose curve; further: nearly all actives have a fitted effect of over 60% in size
#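 Compound pre-incubated 30 min at room temperature on GloSensor-loaded HEK293 cells stably carrying hNpr1 and the pGS-40F cGMP biosensor. Stimulation uses hNppA at 0.1 nM final; luminescence is taken at baseline and 20 min post-agonist.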
# * marks the source's active call; other numbers are inactive results; i = inactive; ? = inconclusive; . = not tested or not shown; [ ] = another dose, or the depositor's remark. Unless noted, the call rests on the fitted dose curve; in most records, active means well fitted curve in the direction sought with a large enough effect; inconclusive means small, poorly fitted or top-dose-only effect, or another doubt; inactive means no such curve, though single readings can be large; an effect the other way counts as inactive or inconclusive. On the % scale 0 is the no-effect control and ±100 the full control effect; potency means the concentration at half of the fitted maximal effect.
SMILES,HEK293 tox,Luciferase inh,NIH3T3 tox,GPT2 inh,NPR1 antag
CN(C)C(=O)c1ccc(-c2ccc(N3CCCCCC3)nc2)cc1,31.6µM*,17.8µM*,?,1.2%,-23.4%
CCN1CCC(N2CCC3(CC2)CC(C(=O)N2CCOCC2)N(C)C3)CC1 (configuration not stated),-3.1%,.,-11.6%,-8.9%,.
O=C(NCc1ccc(F)cc1)c1ccc2nc(-c3ccnc(Cl)c3)oc2c1,-21.6%[172 µM],.,-13.2%[138 µM],i,.
COc1ccccc1-c1cc(N2CCN(c3ccccn3)CC2)c2onc(C)c2n1,?,i,?,-9.0%[88.5 µM],-3.2%[70.6 µM]
Cc1ccc(C(=O)N2CCC(CCC(=O)NC3CCCCCC3)CC2)cc1,?,39.8µM*,?,?,-20.0%
COCCN1CCCCCC(O)c2cc(C(=O)N3CCN(c4ccccc4F)CC3)ccc21 (configuration not stated),?,i,?,i,-13.9%
O=C(C1CCCCC1)N1CCC2(CC1)CC(N(Cc1ccc(F)cc1)C1CC1)CCO2 (configuration not stated),44.7µM*,i,?,-2.8%,-20.7%
O=C(NCc1ccccc1)c1nc2cccnc2n(CCc2ccccc2)c1=O,?,.,?,-6.9%,.
COc1cccc(CN2CCc3c(cc(C(=O)Nc4cccc(C)c4C)n3C)C2)c1,39.8µM*,22.4µM*,?,?,5.9%
CSc1ccc(-c2cccc(C(=O)NCCNC(=O)c3cccc(Cl)c3)c2)cc1,-28.7%,.,-27.9%,3.2%,.
Cc1noc2c(N(C)C)cc(-c3cccnc3)nc12,-4.5%[230 µM],i,?,i,0.6%[70.6 µM]
O=C(c1ccccn1)N1CCOc2c(O)cc(-c3cccc(Cl)c3)cc2C1,44.7µM*,i,-26.3%,-11.2%,-24.3%
CCN1c2cc(C(=O)Nc3ccc(OC)c(OC)c3)ccc2C(=O)N2CCCCC21 (configuration not stated),?,i,?,i,-12.2%
O=C(Nc1ccc2ncnc(N3CCCCC3)c2c1)c1ccccc1Br,44.7µM*,i,?,-0.7%,?
CC(C)(O)C#Cc1ccc(C(=O)N2CC(=O)N(C3CCCCC3)CC(OCc3cccnc3)C2)o1 (configuration not stated),-2.8%,i,-6.3%,i,0.3%
CN(C)c1ccc(C(=O)N[C@H]2C[C@@H](c3nc(-c4ccc5c(c4)OCO5)no3)N(C)C2)cc1,?,i,?,0.7%,-19.5%
COc1ccc(CC(=O)NC2CCN(C(=O)c3ccc(-c4ncccc4C#N)cc3)CC2)cc1,-24.4%,.,?,i,.
COc1ccc(-c2nc(C(C)C)nc3c2CCN(C(=O)c2ccc(C)cc2)CC3)cc1,?,i,?,i,5.4%
O=C(Nc1ccc(F)cc1)N1CC[C@H]2COC(=O)N2c2cc(F)ccc2C1,-7.9%[172 µM],56.2µM*,?,i,3.8%[70.6 µM]
O=C(Nc1ccccc1)NC1CCCN(c2ccc3nnc(C4CC4)n3n2)C1 (configuration not stated),3.8%,.,4.1%,.,.
Cc1noc2c(NCCN(C)C)cc(-c3ccccn3)nc12,79.4µM*,i,?,i,0.9%[70.6 µM]
NC(=O)C1CCCN(Cc2ccc(-c3cnc4c(OCc5ccccc5)nccn34)cc2)C1 (configuration not stated),44.7µM*,44.7µM*,39.8µM*,i,-17.5%
O=C(c1[nH]nc2c1COc1ccccc1-2)N1CCC(Cc2nncn2CC2CC2)CC1,-28.3%,i,39.8µM*,i,-0.1%
CC(C)CNc1ccc2c(n1)C(C)(C(=O)Nc1ccn(C)n1)CN(Cc1ccccc1)C2 (configuration not stated),?,i,?,i,0.3%[70.6 µM]
O=C(c1ccccc1F)N1CCC(c2nn(-c3ccccn3)c(=O)[nH]2)CC1,-7.2%,.,-14.2%,i,.
